90 molecules from PubChem BioAssay AID372 (MTDP, 2006) can be followed below.

The whole screen tested about 100,000 compounds, of which about 770 (0.77%) were called active. The sample holds actives, similar compounds and a random draw of the others, so the mix is not that of the screen. Unmarked numbers belong to inactive results. Cut-off read from the data, not from the text of the source: active = inhibition above about 50%; inactive = the rest.

The assay addresses Gag-Pol polyprotein (Human immunodeficiency virus type 1 group M subtype B (isolate HXB2)) (UniProt P04585). Kind of assay: RNase H inhibition, HIV 1 Gag Pol polyprotein, FRET biochemical assay, screening (AID 372). To be noted: HIV-1 RT RNase H, FRET RNA/DNA substrate fluorescence; at 10 µM; active compounds read high.
Usually inhibition stands for the drop in the measured response relative to a control, in per cent. As for `COc1ccc(C(=O)NC(=S)Nc2ccc([N+](=O)[O-])cc2C)cc1Cl`, the inhibition was 18%. The result for `CCOC(=O)c1c(NC(=O)c2cc(-c3ccc(OC)cc3)nc3ccccc23)sc2c1CCCCC2` reads 5%. Regarding `COc1cc(/C=N/N2C(=O)C3C4C=CC(CC4)C3C2=O)cc(I)c1O` (stereo not given), the inhibition was 0%.

As for `CCOC(=O)c1c(NC(=O)COc2ccc(Cl)cc2C)sc(C(N)=O)c1C`, the inhibition is 12%. Regarding `O=C(NC(=S)Nc1cccc(-c2nc3cc(Cl)cc(Cl)c3o2)c1)c1ccc(Cl)cc1`, the inhibition is 11%.

Regarding `Cc1ccc(-c2csc(/C(C#N)=C/Nc3cccc(F)c3)n2)cc1`, the inhibition was 4%. The result for `Clc1ccccc1OCCCn1ccnc1` reads 0%; that for `CC(C)(C)c1cc(C(c2ccccc2O)N2CCOCC2)cc(C(C)(C)C)c1O` (stereo not given), 22%. Under `COC(=O)CN1C(=O)c2cccc3cccc(c23)C1=O` stands 7%; under `Cc1ccc2oc(-c3ccc(C)c(NC(=O)c4cccc(Cl)c4Cl)c3)nc2c1`, 54% (active); under `CCN(CC)c1ccc(/C=C2/C(=O)NC(=O)N(Cc3ccco3)C2=O)c(OC)c1`, 45%. The result for `COc1ccc(OC)c(NC(=O)c2cnccn2)c1` reads 6%; that for `O=C(N/N=C/c1ccc(I)cc1)C1CC(=O)N(c2ccccc2)C1` (stereo not given), 9%.

Turning to `Cc1ccc(/C=C2/SC(=S)N(CCC(=O)Nc3ccc([N+](=O)[O-])cc3)C2=O)cc1`, the inhibition is 10%.

Take `CCCC1CCC(c2ccc(OCC)cc2)=CC1=O` (stereo not given): the inhibition is 8%. Under `CCc1nn(-c2ccccc2)c2nc(-c3ccccc3C)c3cc(OC)c(OC)cc3c12` stands 13%; under `O=C(Nc1ccc(Cl)c(-c2nc3ccccc3o2)c1)c1ccc(Br)cc1`, 55% (active); under `O=C(/C=C\c1ccccc1)Nc1ccc2oc(-c3ccccc3)nc2c1`, 16%. Under `O=C(/C=C/c1ccco1)Nc1nc(-c2ccc(Br)cc2)cs1` stands 15%; under `O=C(Nc1ccc2oc(-c3cccc(Br)c3)nc2c1)c1ccc(Cl)c([N+](=O)[O-])c1`, 13%. Under `CCOC(=O)c1ccc(N=Cc2ccc3c(c2)OCO3)cc1` stands 4%; under `COc1cc(/C=C2\SC(=Nc3ccc(C)c(Cl)c3)NC2=O)ccc1O`, 47%; under `COc1ccc(C(=O)Nc2ccc(NC(=O)c3ccc(OC)cc3)cc2)cc1`, 16%. With `O=c1c2ccccc2c(-c2ccccc2)nn1Cc1cccc(Br)c1`, the inhibition is 15%.

With `CC(C)=C1C2CCC1C(C(=O)NCc1ccccc1)C2C(=O)O` (stereo not given), the inhibition is 0%. Under `COc1ccccc1NC(=O)c1c(NC(=O)c2cc([N+](=O)[O-])ccc2Cl)sc2c1CCCC2` stands 3%; under `Cc1ccc(/C(O)=C/c2nc3ccc([N+](=O)[O-])cc3oc2=O)o1`, 10%. Regarding `C=CCN1C(=O)/C(=C\c2ccc(-c3ccc(C(=O)OCC)cc3)o2)C(=O)NC1=S`, the inhibition is 45%. Under `O=C(c1ccccc1)N1N=C(c2ccccc2)CC1(O)C(F)(F)F` (stereo not given) stands 9%; under `CC(=O)c1cccc(NC(=O)/C(=C\c2ccc(Br)cc2)NC(=O)c2ccc(C)cc2)c1`, 42%; under `O=C(Nc1cccc(Cl)c1Cl)c1ccc(-c2ccc(Br)cc2)o1`, 57% (active). The result for `O=C(Nc1ccc(-c2cc3ccccc3oc2=O)cc1)c1cccc(F)c1` reads 58% (active); that for `Cc1cc2c(cc1C)CN(c1cccc(C(=O)N/N=C/c3ccco3)c1)C2`, 21%. Under `CCN1C(=O)/C(=C\c2ccc(O)c(O)c2)SC1=S` stands 81% (active); under `CCOC(=O)C1=C(C)N=c2s/c(=C\c3ccc(-c4ccc([N+](=O)[O-])cc4)o3)c(=O)n2C1c1ccc2c(c1)OCO2` (stereo not given), 41%; under `CCOc1cc(/C=C2\SC(N)=NC2=O)ccc1OCCOc1ccc(Cl)c(C)c1`, 30%. For the molecule `O=C(Cn1cc(/C=C2/C(=O)NC(=S)N(c3cccc(Cl)c3)C2=O)c2ccccc21)Nc1ccccc1`, the inhibition was 55% (active). The result for `O=C(/C=C/c1ccco1)Nc1ccc(C(=O)Nc2cccc(-c3nc4ccccc4o3)c2)cc1` reads 55% (active). Turning to `C=CCN1C(=O)/C(=C\c2ccc(OCc3ccccc3C)c(OC)c2)SC1=S`, the inhibition is 16%. Consider `O=C(O/N=C(/c1ccccc1)c1ccncc1)c1ccc(Cl)cc1Cl`, for which the inhibition was 18%. Under `CCNC(=O)c1c(O)c2ccccc2n(C)c1=O` stands 1%. Consider `COC(=O)C1=C(C)N(C)C(=O)NC1c1ccccc1I` (stereo not given), for which the inhibition is 5%. Under `COc1nc(S(=O)(=O)c2ccc(C)cc2)c(Cl)s1` stands 0%; under `Cc1ccc(/C=C2\SC(=S)N(CCC(=O)Nc3ccc(Cl)cc3)C2=O)cc1`, 18%. Consider `CC1=NN(c2ccc(S(N)(=O)=O)cc2)C(=O)/C1=C\c1ccc(-c2cccc(Cl)c2C)o1`, for which the inhibition was 67% (active). Under `CS(=O)(=O)N(CC(O)Cn1c2ccccc2c2ccccc21)c1ccc(Br)cc1` (stereo not given) stands 1%.

For `C#CCSc1nc(C)cc(C)c1C#N`, the inhibition is 13%. The result for `COc1ccc(C(=O)N/C(=C\c2cc(OC)c(OC)cc2[N+](=O)[O-])C(=O)Nc2ccc(C)cc2C)cc1` reads 18%; that for `CCNC(=O)C(=O)Nc1ccccc1C`, 5%. The result for `C[n+]1ccc(C(=O)N/N=C/c2ccc(Cl)cc2Cl)cc1` reads 0%; that for `COc1ccc(NC(=O)c2c(NC(=O)c3ccco3)sc3c2CCC3)cc1`, 15%.

`Cc1onc(-c2ccccc2Cl)c1C(=O)N1CCN(c2ccccc2F)CC1`: the inhibition is 0%.

Consider `O=C(Cn1c(NCCCO)nc2ccccc21)c1ccc(Br)s1`, for which the inhibition was 11%.

In the case of `CCCOC(=O)C1=C(C)NC(=O)NC1c1cccc2ccccc12` (stereo not given), the inhibition is 4%. The result for `COC(=O)C1=C(C)N(c2ccccc2F)C(=O)/C1=C\c1ccccc1F` reads 5%; that for `COc1ccc(OC)c(C2NC(=S)NC(C)=C2C(=O)OCCc2ccccc2)c1` (stereo not given), 21%. The result for `COc1ccc(C(=O)N2CCN(S(=O)(=O)c3ccccc3)CC2)cc1` reads 21%; that for `O=C(Nc1nccs1)c1ccc(N2C(=O)c3cccc([N+](=O)[O-])c3C2=O)cc1`, 56% (active); that for `COc1cc(/C=C2\NC(=S)NC2=O)ccc1OCc1c(C)no[n+]1[O-]`, 53% (active). The result for `CCc1ccc(NC(=O)C(=O)NCCc2ccc(F)cc2)cc1` reads 12%; that for `Cc1ccc(-c2nc3cc(Cl)cc(Cl)c3o2)cc1NC(=O)Cc1ccc(Cl)cc1`, 38%; that for `N#C/C(=C\c1ccc(OC(=O)c2ccco2)cc1)C(=O)Nc1ccccc1Br`, 50% (active).

`N#Cc1c(-c2ccc(Br)cc2)cc(-c2ccco2)c(C#N)c1N`: the inhibition was 58% (active). The result for `C=CCNC(=O)Nc1ccc2nc(-c3ccccc3)c(-c3ccccc3)nc2c1` reads 15%; that for `O=C(N/N=C/c1ccc(F)cc1)c1cc(-c2ccc3ccccc3c2)n[nH]1`, 17%; that for `COc1ccc(CNC(=O)CSc2nc3ccccc3[nH]2)cc1`, 3%. The result for `Cc1ccc2nc(-c3ccc(NC(=S)NC(=O)c4ccc([N+](=O)[O-])cc4)cc3)oc2c1` reads 50% (active); that for `CCOC(=O)c1cc(-c2ccccc2)sc1NC(=O)COc1ccccc1[N+](=O)[O-]`, 57% (active); that for `Cc1cc(/C=C2\C(=O)NC(=S)N(c3cccc(Cl)c3)C2=O)c(C)n1-c1ccc(Cl)cc1`, 40%. The result for `Cc1ccccc1Nc1ncc(-c2ccc3ccccc3c2)s1` reads 22%; that for `O=C(Nc1ccc(NC(=O)c2cccs2)cc1)c1ccccc1`, 5%.

For `Cc1ccc2cccc(OS(=O)(=O)c3ccc(Cl)c(C)c3Cl)c2n1`, the inhibition was 52% (active). The result for `Clc1ccc(-c2nnc3ccc(N4CCOCC4)nn23)cc1` reads 9%; that for `COC(=O)c1c(C)oc2ccc(OS(C)(=O)=O)cc12`, 0%. The result for `COc1cc(C(=S)N2CCCCC2)ccc1O` reads 0%; that for `CN1C(=O)CS/C1=N/S(=O)(=O)c1ccc([N+](=O)[O-])cc1`, 10%; that for `N#C/C(=C/c1ccc(Cl)cc1)C(=O)Nc1ccc(O)cc1`, 60% (active).

With `O=[N+]([O-])c1ccc(C=Nn2c(-c3ccc(Cl)cc3Cl)n[nH]c2=S)cc1`, the inhibition was 51% (active).

With `CCOC(=O)C1=C(C)N=c2s/c(=C\c3ccc(-c4ccc(Cl)cc4)o3)c(=O)n2C1c1ccc(SC)cc1` (stereo not given), the inhibition is 0%. For the molecule `COC(=O)c1ccc(-c2ccc(/C=C3/SC(=S)N(c4ccccc4)C3=O)o2)cc1`, the inhibition was 4%. Under `Cc1ccc2nc(-c3ccc(NC(=S)NC(=O)c4ccccc4F)cc3)sc2c1` stands 52% (active); under `Cc1ccc(-c2nc3ccccc3s2)cc1NC(=O)c1ccc(Cl)c([N+](=O)[O-])c1`, 3%.

Consider `COc1cc(/C=C/C(=O)c2c(-c3ccccc3)c3cc(Cl)ccc3[nH]c2=O)cc(Br)c1OC`, for which the inhibition is 26%. Under `COc1ccc(C(=O)Nc2ccc3nn(-c4ccccc4)nc3c2)cc1[N+](=O)[O-]` stands 18%; under `Cc1c(N2C(=O)/C(=C/c3cccc([N+](=O)[O-])c3)SC2=S)c(=O)n(-c2ccccc2)n1C`, 13%; under `C=CCNc1nc(-c2ccc(Cl)cc2)nc2ccccc12`, 8%.

As to `COc1ccc(C(=O)COC(=O)c2ccc(N3C(=O)C4C5C=CC(C6CC56)C4C3=O)cc2)cc1` (stereo not given), the inhibition is 9%. Under `O=C1CS/C(=N/N=C/c2ccc(-c3ccc(Cl)cc3)o2)N1` stands 21%. The result for `CC(CO)(CO)N=Cc1c(O)n(-c2ccccc2)c(=S)[nH]c1=O` reads 0%; that for `Cc1ccc(C2=CC(=O)N(c3cccc(C(F)(F)F)c3)C2=O)cc1`, 10%.
